# Data taken from ChEMBL document CHEMBL4513216, “Probing the Open Global Health Chemical Diversity Library for Multistage-Active Starting Points for Next-Generation Antimalarials” (ACS Infect Dis, 2020).
# Screen size: about 69,000 compounds; about 8,600 (12%) showed an effect of 50% or more. The sample holds strong results, similar compounds and a random draw of the others, so the mix is not that of the screen.
# Tested on: Plasmodium berghei
# Assay: Screen against P. berghei liver stage (PbLuc), transformed with Luciferase, at 10uM
# Format: functional, HepG2
# Settings: tested at 10 uM
row,Compound,INHIBITION [%]
1,Cc1cccc(CC(=O)N2CCOCC2c2c(C)n[nH]c2C)c1 (centres undefined),53.8
2,COCC(NC1CCSCC1)c1ccnn1C (centres undefined),47.6
3,Nc1nccc(C2CCCCN2Cc2cccc(F)c2)n1 (centres undefined),52
4,O=C(c1ccnnc1)N1CC[C@H](OCC2CC2)[C@@H]1Cc1ccncc1,66.2
5,Cc1cnn(-c2ccc(C(=O)N3CCCC(n4ccnc4C)C3)cc2)c1 (centres undefined),0.411
6,Cc1nc(C)n(C2CCCN(C(=O)CCc3cn(C)nc3C)C2)n1 (centres undefined),21.5
7,Cc1nc(Nc2nnc(C)s2)cc(C2CCCN2C(C)C)n1 (centres undefined),-15.3
8,O=C(O)C1CCCN(c2nc3c(-c4ccccc4)csc3c(=O)[nH]2)C1 (centres undefined),36.6
9,Cc1nccc(C(=O)N2CCCC2c2noc(C(C)C)n2)n1 (centres undefined),22.6
10,COc1cccc(C(=O)N2CCc3ncnc(C)c3CC2)c1,-34.9
11,COC(=O)CNC(=O)c1c(-n2cnnn2)sc2c1CCCC2,-5.59
12,CCN(Cc1ccoc1)C(=O)NC1CCN(C(=O)OC(C)(C)C)C1 (centres undefined),1.93
13,CCOC(=O)N[C@H]1C[C@@H](C(=O)NCc2cccc(Cl)c2)N(C)C1,-0.71
14,Cc1nsc(NC(=O)N2CCc3sccc3C2)n1,24.1
15,Cc1cc(C)n(C2CN(CCc3ccccn3)C2)n1,28.2
16,CCN(CC)S(=O)(=O)c1csc(C(=O)N2CCC(C(N)=O)CC2)c1,49.9
17,OCCc1ncnn1Cc1cccc(Cl)c1,0.426
18,COc1ccc(C)cc1CN1CCN(Cc2nccn2C)CC1,-190
19,CC(NC(=O)Nc1nccs1)c1ccc(S(C)(=O)=O)cc1 (centres undefined),16.8
20,COCCN1CCC(NCc2cc(F)ccc2F)C1 (centres undefined),-14
21,COc1ccc(CN2CCOC(CCc3ccnc(N)c3)C2)cc1 (centres undefined),87.1
22,O=C(CCO)N1CC[C@@H]2CN(C(=O)c3ccco3)CCO[C@@H]2C1,80
23,Cn1ccnc1CN1CCC(CCCc2ccccn2)(C(N)=O)CC1,-20.6
24,CC1(c2nccs2)CCN(C(=O)CC2CCOCC2)CC1,-1.25
25,CN(C)C(=O)N1CCN(C(=O)c2ccn3cncc3c2)CC1,15.1
26,O=C(Cn1cc(I)cn1)NCC1CCC1,27.5
27,CCc1c(NCc2ccc(F)cc2)cnn1CC(C)C,22.6
28,CN(Cc1nc(Cc2cccc(C(F)(F)F)c2)no1)C1CCOCC1,22.1
29,Cc1nnc(SCC(=O)NCc2ccc3c(c2)CCC(=O)N3)n1C,58.2
